Experimental data: PubChem BioAssay (EPA / NIEHS)
Where “and” joins values, the source holds several entries; their conditions need not be identical. Equal entries are not always repeated. The source holds several records for some structures; these can differ, active in one and inactive in another. Calls of active or inactive are those of the source. Rule for the calls: active = hit-call score of the fitted dose curve at least 0.9, where 1 is the maximum; inactive = score below 0.9.

Key:
[1] = read-out: Interleukin-8 (IL8), CXCL8 (gene 3576); test: BSK_CASM3C_IL8: BioMAP Diversity Plus: CASM3C Assay for Interleukin-8 (IL8) Biomarker Activity (AID 2283042); conditions: primary human coronary artery smooth muscle cells; actives raise or lower the signal;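 note: IL-8 protein level quantified by ELISA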
[2] = read-out: Human Leukocyte Antigen - DR isotype (HLADR), HLA-DRA (gene 3122); test: BSK_CASM3C_HLADR: BioMAP Diversity Plus: CASM3C Assay for Human Leukocyte Antigen - DR isotype (HLADR) Biomarker Activity (AID 2283043); conditions: primary human coronary artery smooth muscle cells; actives raise or lower the signal;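 note: cell-surface HLA-DR protein level quantified by ELISA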
[3] = read-out: Macrophage colony-stimulating factor (MCSF), CSF1 (gene 1435); test: BSK_CASM3C_MCSF: BioMAP Diversity Plus: CASM3C Assay for Macrophage colony-stimulating factor (MCSF) Biomarker Activity (AID 2283044); conditions: primary human coronary artery smooth muscle cells; actives raise or lower the signal;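 note: M-CSF protein amount quantified by ELISA after 24 h exposure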
[4] = read-out: Low-density lipoprotein receptor (LDLR), LDLR (gene 3949); test: BSK_CASM3C_LDLR: BioMAP Diversity Plus: CASM3C Assay for Low-density lipoprotein receptor (LDLR) Biomarker Activity (AID 2283045); conditions: primary human coronary artery smooth muscle cells; actives raise or lower the signal;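 note: LDLR protein level on the cell surface quantified by ELISA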
[5] = read-out: Monocyte Chemoattractant Protein-1 (MCP1), CCL2 (gene 6347); test: BSK_CASM3C_MCP1: BioMAP Diversity Plus: CASM3C Assay for Monocyte Chemoattractant Protein-1 (MCP1) Biomarker Activity (AID 2283046); conditions: primary human coronary artery smooth muscle cells; actives raise or lower the signal;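 note: MCP-1 level quantified by ELISA 24 h after dosing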
[6] = BSK_CASM3C_Proliferation: Cell Proliferation Assessment in the BioMAP Diversity Plus: CASM3C Assay (AID 2283047); conditions: primary human coronary artery smooth muscle cells;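 note: sulforhodamine B total protein stain as relative cell number at 560 nm; sub-confluent cells exposed 48 h before staining; fitted both ways against DMSO so gain or loss of cell number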
[7] = read-out: Monokine induced gamma interferon (MIG), CXCL9 (gene 4283); test: BSK_CASM3C_MIG: BioMAP Diversity Plus: CASM3C Assay for Monokine induced gamma interferon (MIG) Biomarker Activity (AID 2283048); conditions: primary human coronary artery smooth muscle cells; actives raise or lower the signal;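 note: MIG protein level measured by ELISA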
[8] = read-out: serum amyloid A (SAA), SAA1 (gene 6288); test: BSK_CASM3C_SAA: BioMAP Diversity Plus: CASM3C Assay for serum amyloid A (SAA) Biomarker Activity (AID 2283049); conditions: primary human coronary artery smooth muscle cells; actives raise or lower the signal;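 note: SAA protein level quantified by ELISA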
[9] = BSK_CASM3C_SRB: Viability Assessment in the BioMAP Diversity Plus: CASM3C Assay (AID 2283050); conditions: primary human coronary artery smooth muscle cells
[10] = read-out: Thrombomodulin, THBD (gene 7056); test: BSK_CASM3C_Thrombomodulin: BioMAP Diversity Plus: CASM3C Assay for Thrombomodulin Biomarker Activity (AID 2283051); conditions: primary human coronary artery smooth muscle cells; actives raise or lower the signal;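 note: thrombomodulin protein level measured by ELISA 24 h after dosing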
[11] = read-out: Tissue Factor, F3 (gene 2152); test: BSK_CASM3C_TissueFactor: BioMAP Diversity Plus: CASM3C Assay for Tissue Factor Biomarker Activity (AID 2283052); conditions: primary human coronary artery smooth muscle cells; actives raise or lower the signal;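 note: cell surface tissue factor protein level read by ELISA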
[12] = read-out: Interferon-gamma inducible Protein 10 (IP10), CXCL10 (gene 3627); test: BSK_hDFCGF_IP10: BioMAP Diversity Plus: hDFCGF Assay for Interferon-gamma inducible Protein 10 (IP10) Biomarker Activity (AID 2283053); conditions: primary human foreskin fibroblasts; actives raise or lower the signal
Procedure, shortened: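 Human foreskin fibroblast primary cells (hDFCGF system) were dosed with chemical and assayed at 24 h; IP-10 measured by ELISA. Activity fitted bidirectionally relative to DMSO negative control as baseline.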

[13] = read-out: Urokinase-type plasminogen activator receptor (uPAR), PLAUR (gene 5329); test: BSK_CASM3C_uPAR: BioMAP Diversity Plus: CASM3C Assay for Urokinase-type plasminogen activator receptor (uPAR) Biomarker Activity (AID 2283054); conditions: primary human coronary artery smooth muscle cells; actives raise or lower the signal;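 note: cell-surface uPAR protein level quantified by ELISA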
[14] = read-out: Vascular cell adhesion molecule 1 (VCAM1), VCAM1 (gene 7412); test: BSK_CASM3C_VCAM1: BioMAP Diversity Plus: CASM3C Assay for Vascular cell adhesion molecule 1 (VCAM1) Biomarker Activity (AID 2283055); conditions: primary human coronary artery smooth muscle cells; actives raise or lower the signal;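 note: VCAM-1 protein level quantified by ELISA on the cells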
[15] = read-out: Epidermal growth factor receptor (EGFR), EGFR (gene 1956); test: BSK_hDFCGF_EGFR: BioMAP Diversity Plus: hDFCGF Assay for Epidermal growth factor receptor (EGFR) Biomarker Activity (AID 2283057); conditions: primary human foreskin fibroblasts; actives raise or lower the signal
Procedure, shortened: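 Primary human foreskin fibroblasts were exposed to compound for 24 h, after which cell-surface EGFR was quantified by ELISA. Activity was fitted bidirectionally against the DMSO negative control as baseline.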

[16] = read-out: Macrophage colony-stimulating factor (MCSF), CSF1 (gene 1435); test: BSK_hDFCGF_MCSF: BioMAP Diversity Plus: hDFCGF Assay for Macrophage colony-stimulating factor (MCSF) Biomarker Activity (AID 2283060); conditions: primary human foreskin fibroblasts; actives raise or lower the signal
Procedure, shortened: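 Human foreskin fibroblast primary cultures; M-CSF measured by ELISA 24 hours after chemical dosing. Bidirectional fitting relative to DMSO, with overt cytotoxicity tracked by parallel SRB total-protein staining (0.1% SRB, 10% TCA fixation, 560 nm).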

[17] = read-out: Tissue plasminogen activator (tPA), PLAT (gene 5327); test: BSK_BE3C_tPA: BioMAP Diversity Plus: BE3C Assay for Tissue plasminogen activator (tPA) Biomarker Activity (AID 2283041); conditions: primary human bronchial epithelial cells; actives raise or lower the signal
Procedure, shortened: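 Human primary bronchial epithelial cells were dosed with chemical and tPA biomarker levels measured by ELISA 24 hours later. Activity was fitted bidirectionally against DMSO as negative control and baseline.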

[18] = read-out: Collagen III, COL3A1 (gene 1281); test: BSK_hDFCGF_CollagenIII: BioMAP Diversity Plus: hDFCGF Assay for Collagen III Biomarker Activity (AID 2283056); conditions: primary human foreskin fibroblasts; actives raise or lower the signal
Procedure, shortened: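 Human foreskin fibroblast primary cultures sampled 24 h after dosing; Collagen III quantified by ELISA. Signal fitted bidirectionally against DMSO baseline.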

[19] = BSK_hDFCGF_Proliferation: Cell Proliferation Assessment in the BioMAP Diversity Plus: hDFCGF Assay (AID 2283059); conditions: primary human foreskin fibroblasts;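 note: curves fitted for both rise and fall of signal versus DMSO baseline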
Procedure, shortened: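 Total protein read at 560 nm after 0.1% SRB staining of TCA-fixed human skin fibroblasts, […]. Activity is fitted in both directions relative to DMSO as baseline.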

[20] = read-out: Interleukin-8 (IL8), CXCL8 (gene 3576); test: BSK_hDFCGF_IL8: BioMAP Diversity Plus: hDFCGF Assay for Interleukin-8 (IL8) Biomarker Activity (AID 2283058); conditions: primary human foreskin fibroblasts; actives raise or lower the signal
Procedure, shortened: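 Primary human foreskin fibroblasts (hDFCGF system) dosed with chemical; IL-8 measured by ELISA 24 hours later. Bidirectional curve fitting relative to DMSO baseline; cytotoxicity tracked in parallel cultures by SRB total protein staining.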

Measured: AC50

OCCC(F)(F)C(F)(F)C(F)(F)C(F)(F)C(F)(F)C(F)(F)C(F)(F)C(F)(F)F
inactive: [1] | [3] | [4] | [5] | [7] | [8] | [9] | [10] | [11] | [12] | [13] | [15] | [16]
active: [1] 42.7 µM | [2] 20 µM and 27.5 µM and 18.9 µM | [3] 38.6 µM and 30 µM | [4] 58.8 µM and 55.4 µM | [5] 48.6 µM and 47.4 µM | [6] 20 µM and 22.5 µM and 21.8 µM | [7] 46.4 µM and 46.8 µM | [8] 43 µM and 37.9 µM | [9] 48.7 µM and 40.5 µM | [11] 30 µM and 18.4 µM | [12] 14.6 µM and 11.2 µM | [13] 42.3 µM and 43.7 µM | [14] 12.3 µM and 23.2 µM and 11.5 µM | [16] 13.8 µM and 12.1 µM

Oc1cccc(O)c1
not listed: [18] | [19] | [20]
inactive: all other assays above

Oc1cc2ccccc2c2ccccc12
active: [17] 14.7 µM | [1] 10.6 µM | [2] 7.47 µM | [3] 8.24 µM | [4] 10.1 µM | [5] 11.4 µM | [6] 10.5 µM | [7] 11.9 µM | [8] 11.3 µM | [9] 11.2 µM | [11] 10.5 µM | [12] 2 µM | [13] 11.2 µM | [14] 8.3 µM | [18] 1.9 µM | [19] 1.56 µM | [16] 2.72 µM
inactive: [10] | [15]

OCCC(F)(F)C(F)(F)C(F)(F)C(F)(F)C(F)(F)C(F)(F)F
active: [6] 44.3 µM | [12] 52.6 µM | [19] 48.3 µM and 47.4 µM | [16] 54.2 µM
inactive: [17] | [1] | [2] | [3] | [4] | [5] | [6] | [7] | [8] | [9] | [10] | [11] | [12] | [13] | [14] | [15] | [19] | [16]

C[C@@H]1C[C@H]2[C@@H]3CCC4=CC(=O)C=C[C@]4(C)[C@@]3(F)[C@@H](O)C[C@]2(C)[C@@]1(O)C(=O)COP(=O)(O)O
active: [1] 176 nM and 1.04 µM and 101 nM | [3] 29.4 nM and 113 nM and 217 nM | [5] 141 nM and 1.58 µM and 720 nM | [6] 0.163 µM | [8] 54.4 nM and 105 nM and 155 nM | [10] 29.4 nM and 100 nM | [11] 122 nM and 674 nM | [12] 696 nM and 895 nM | [14] 0.1 µM | [16] 615 nM and 730 nM
inactive: [2] | [4] | [6] | [7] | [9] | [10] | [11] | [12] | [13] | [14] | [15] | [16]

CC1=C(/C=C/C(C)=C/C=C/C(C)=C/C(=O)O)C(C)(C)CCC1
active: [2] 26.3 µM | [6] 20 µM | [10] 8.15 µM | [12] 30.2 µM | [14] 20 µM | [18] 15 µM | [20] 38.9 µM | [16] 25.2 µM
not listed: [9] | [19]
inactive: all other assays above

CC(O)CO (stereo not drawn)
not listed: [19]
inactive: all other assays above

CC#C[C@]1(O)CC[C@H]2[C@@H]3CCC4=CC(=O)CCC4=C3[C@@H](c3ccc(N(C)C)cc3)C[C@@]21C
active: [17] 19.4 µM | [1] 5.69 µM | [6] 31.1 µM | [9] 31.8 µM | [13] 30.6 µM
not listed: [18] | [19] | [20]
inactive: all other assays above

CCCCCCCCOC(=O)CCCCCCCCC(=O)OCCCCCCCC
not listed: [19] | [20]
inactive: all other assays above

CCCCC(CC)COC(=O)CCCCC(=O)OCC(CC)CCCC (stereo not drawn)
not listed: [20]
inactive: all other assays above
